± gives the standard deviation of the averaged measurements.
Tests used:
Experiment in all cases: promoter activity interaction Z-score (Lux/OD deviation from empty-vector control); higher = stronger promoter induction by the compound
[1] = test system: E. coli BW25113 acrABp lux reporter
Procedure, shortened: (§1)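 At 37°C, E. coli BW25113 reporter cultures in 40 µl LB Lennox in 384-well plates were read for OD600 and luminescence every 30 min for 12 h. Windows were 0–8 h for wild type and 1–9 h for deletion strains, and wells under 10% of the median growth value were removed. The score is the Z-transformed residual of growth-normalised luminescence against a control fit.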

[2] = test system: E. coli BW25113 micFp lux reporter
Procedure, shortened: as §1

[3] = test system: E. coli BW25113 ompFp lux reporter
Procedure, shortened: as §1

[4] = test system: E. coli BW25113 robp lux reporter
Procedure, shortened: as §1

[5] = test system: E. coli BW25113 soxSp lux reporter
Procedure, shortened: as §1

[6] = test system: E. coli BW25113 tolCp lux reporter
Procedure, shortened: as §1

[7] = 21.6 µg/ml, genetic background: wild type
[8] = 21.6 µg/ml, genetic background: ΔmarA
[9] = 21.6 µg/ml, genetic background: Δrob
[10] = 21.6 µg/ml, genetic background: ΔsoxS
[11] = 43.2 µg/ml, genetic background: wild type
[12] = 43.2 µg/ml, genetic background: ΔmarA
[13] = 43.2 µg/ml, genetic background: Δrob
[14] = 43.2 µg/ml, genetic background: ΔsoxS
[15] = 86.4 µg/ml, genetic background: wild type
[16] = 86.4 µg/ml, genetic background: ΔmarA
[17] = 86.4 µg/ml, genetic background: Δrob
[18] = 86.4 µg/ml, genetic background: ΔsoxS
[19] = 172.7 µg/ml, genetic background: wild type
[20] = 172.7 µg/ml, genetic background: ΔmarA
[21] = 172.7 µg/ml, genetic background: Δrob
[22] = 172.7 µg/ml, genetic background: ΔsoxS

SMILES: COc1ccc2[nH]c([S+]([O-])Cc3ncc(C)c(OC)c3C)nc2c1 (stereo unspecified) [Omeprazole]
- promoter activity interaction Z-score [1, 7]: -0.337 ± 0.014
- promoter activity interaction Z-score [1, 8]: 0.346 ± 0.48
- promoter activity interaction Z-score [1, 9]: -0.0504 ± 0.066
- promoter activity interaction Z-score [1, 10]: -0.13 ± 0.54
- promoter activity interaction Z-score [1, 11]: -0.353 ± 0.082
- promoter activity interaction Z-score [1, 12]: -0.358 ± 0.072
- promoter activity interaction Z-score [1, 13]: -0.105 ± 0.12
- promoter activity interaction Z-score [1, 14]: -0.0181 ± 0.095
- promoter activity interaction Z-score [1, 15]: -0.362 ± 0.37
- promoter activity interaction Z-score [1, 16]: -0.395 ± 0.11
- promoter activity interaction Z-score [1, 17]: -0.192 ± 0.19
- promoter activity interaction Z-score [1, 18]: -0.303 ± 0.19
- promoter activity interaction Z-score [1, 19]: -0.479 ± 0.43
- promoter activity interaction Z-score [1, 20]: -0.193 ± 0.65
- promoter activity interaction Z-score [1, 21]: -0.199 ± 0.17
- promoter activity interaction Z-score [1, 22]: -0.532 ± 0.35
- promoter activity interaction Z-score [2, 7]: -0.467 ± 0.1
- promoter activity interaction Z-score [2, 8]: -0.0778 ± 0.095
- promoter activity interaction Z-score [2, 9]: -0.00843 ± 0.2
- promoter activity interaction Z-score [2, 10]: -0.201 ± 0.026
- promoter activity interaction Z-score [2, 11]: -0.228 ± 0.15
- promoter activity interaction Z-score [2, 12]: -0.00184 ± 0.029
- promoter activity interaction Z-score [2, 13]: 0.0425 ± 0.23
- promoter activity interaction Z-score [2, 14]: -0.0104 ± 0.033
- promoter activity interaction Z-score [2, 15]: -0.311 ± 0.11
- promoter activity interaction Z-score [2, 16]: 0.141 ± 0.0042
- promoter activity interaction Z-score [2, 17]: 0.11 ± 0.088
- promoter activity interaction Z-score [2, 18]: 0.0651 ± 0.15
- promoter activity interaction Z-score [2, 19]: -0.637 ± 0.076
- promoter activity interaction Z-score [2, 20]: 0.0179 ± 0.059
- promoter activity interaction Z-score [2, 21]: -0.0934 ± 0.045
- promoter activity interaction Z-score [2, 22]: -0.467 ± 0.12
- promoter activity interaction Z-score [3, 7]: -0.482 ± 0.29
- promoter activity interaction Z-score [3, 8]: -0.539 ± 0.12
- promoter activity interaction Z-score [3, 9]: -0.476 ± 0.1
- promoter activity interaction Z-score [3, 10]: -0.299 ± 0.19
- promoter activity interaction Z-score [3, 11]: -0.42 ± 0.17
- promoter activity interaction Z-score [3, 12]: -0.516 ± 0.55
- promoter activity interaction Z-score [3, 13]: -0.244 ± 0.2
- promoter activity interaction Z-score [3, 14]: -0.555 ± 0.25
- promoter activity interaction Z-score [3, 15]: -1.02 ± 0.014
- promoter activity interaction Z-score [3, 16]: -0.56 ± 0.35
- promoter activity interaction Z-score [3, 17]: -0.352 ± 0.17
- promoter activity interaction Z-score [3, 18]: -0.773 ± 0.19
- promoter activity interaction Z-score [3, 19]: -0.996 ± 0.11
- promoter activity interaction Z-score [3, 20]: -0.786 ± 0.12
- promoter activity interaction Z-score [3, 21]: -1.14 ± 0.44
- promoter activity interaction Z-score [3, 22]: -1.41 ± 0.14
- promoter activity interaction Z-score [4, 7]: -0.44 ± 0.32
- promoter activity interaction Z-score [4, 8]: -0.171 ± 0.43
- promoter activity interaction Z-score [4, 9]: -0.295 ± 0.01
- promoter activity interaction Z-score [4, 10]: 0.394 ± 0.34
- promoter activity interaction Z-score [4, 11]: 0.141 ± 0.33
- promoter activity interaction Z-score [4, 12]: 0.325 ± 0.23
- promoter activity interaction Z-score [4, 13]: -0.173 ± 0.37
- promoter activity interaction Z-score [4, 14]: 0.145 ± 0.46
- promoter activity interaction Z-score [4, 15]: -0.722 ± 0.046
- promoter activity interaction Z-score [4, 16]: 0.298 ± 0.23
- promoter activity interaction Z-score [4, 17]: -0.445 ± 0.32
- promoter activity interaction Z-score [4, 18]: -0.519 ± 0.64
- promoter activity interaction Z-score [4, 19]: -0.656 ± 0.28
- promoter activity interaction Z-score [4, 20]: -0.167 ± 0.31
- promoter activity interaction Z-score [4, 21]: -0.507 ± 0.035
- promoter activity interaction Z-score [4, 22]: -0.379 ± 0.46
- promoter activity interaction Z-score [5, 7]: -0.231 ± 0.11
- promoter activity interaction Z-score [5, 8]: -0.202 ± 0.05
- promoter activity interaction Z-score [5, 9]: -0.257 ± 0.062
- promoter activity interaction Z-score [5, 10]: -0.178 ± 0.32
- promoter activity interaction Z-score [5, 11]: -0.256 ± 0.0098
- promoter activity interaction Z-score [5, 12]: -0.206 ± 0.022
- promoter activity interaction Z-score [5, 13]: -0.175 ± 0.12
- promoter activity interaction Z-score [5, 14]: -0.281 ± 0.054
- promoter activity interaction Z-score [5, 15]: -0.301 ± 0.081
- promoter activity interaction Z-score [5, 16]: -0.305 ± 0.1
- promoter activity interaction Z-score [5, 17]: -0.0539 ± 0.1
- promoter activity interaction Z-score [5, 18]: -0.344 ± 0.12
- promoter activity interaction Z-score [5, 19]: -0.333 ± 0.024
- promoter activity interaction Z-score [5, 20]: -0.374 ± 0.013
- promoter activity interaction Z-score [5, 21]: -0.226 ± 0.14
- promoter activity interaction Z-score [5, 22]: -0.806 ± 0.14
- promoter activity interaction Z-score [6, 7]: -0.0562 ± 0.63
- promoter activity interaction Z-score [6, 8]: -0.81 ± 0.13
- promoter activity interaction Z-score [6, 9]: -0.978 ± 0.82
- promoter activity interaction Z-score [6, 10]: -0.661 ± 0.85
- promoter activity interaction Z-score [6, 11]: 0.122 ± 0.9
- promoter activity interaction Z-score [6, 12]: -0.409 ± 0.93
- promoter activity interaction Z-score [6, 13]: -0.642 ± 0.94
- promoter activity interaction Z-score [6, 14]: 0.332 ± 0.16
- promoter activity interaction Z-score [6, 15]: -0.33 ± 0.54
- promoter activity interaction Z-score [6, 16]: 0.11 ± 0.23
- promoter activity interaction Z-score [6, 17]: 0.71 ± 0.025
- promoter activity interaction Z-score [6, 18]: 0.0744 ± 0.91
- promoter activity interaction Z-score [6, 19]: 0.169 ± 0.58
- promoter activity interaction Z-score [6, 20]: -0.0827 ± 1.5
- promoter activity interaction Z-score [6, 21]: 0.0999 ± 0.066
- promoter activity interaction Z-score [6, 22]: -0.969 ± 0.63

Reference: the supplement of paper PMC12282887
